From PubChem BioAssay AID651610 (Broad Institute, 2012)
Screen size: about 360,000 compounds; about 3,900 (1.1%) were called active. This is one part of a sample in which actives are shown more often than they occur. Values without a mark were called inactive.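 The calls were made as follows: active = mean replicate inhibition score of at least 50 and every replicate individually at or above 50; inconclusive = only one of the two criteria met; inactive = mean below 50 and not all replicates reaching 50.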

Test: inhibitors of HIV-1 Env-driven cell-cell fusion, primary screen, HeLa-JRFL effector, CEM21 target cells, luciferase (AID 651610);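 also: 0% = plate neutral controls and 100% = maraviroc near 300 nM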
Conditions: hits give high values; at 16.7 µM unless noted

Structure (SMILES)	inhibition
C[C@@H]1CN([C@H](C)CO)C(=O)c2cccc(NC(=O)Nc3ccccc3)c2O[C@H]1CN(C)Cc1ccccc1	9.88%
NC(Cc1ccccc1)c1csc(Nc2cc(Oc3ccccc3)ncn2)n1 (stereo unspecified)	-44.1% [at 12.3 µM]
CC1=C(C(=O)N2CCOCC2)CC(CC(=O)NCC2CCCCC2)C(=O)N1Cc1ccc(F)cc1 (stereo unspecified)	6.87% [at 12.3 µM]
Cc1ccc(S(=O)(=O)Nc2ccc3c(c2)CC(=O)N([C@H](C)CO)C[C@@H](C)[C@H](CN(C)Cc2ccc(C(F)(F)F)cc2)O3)cc1	8.6%
COc1ccc(N(CC(=O)Nc2ccc(C)cc2C)S(=O)(=O)c2ccccc2[N+](=O)[O-])c(OC)c1	31.2% [at 12.3 µM]
C[C@@H](O)C#Cc1cnc2c(c1)C(=O)N([C@@H](C)CO)C[C@H](C)[C@H](CN(C)C(=O)c1ccccc1F)O2	5.54%
COc1cccc(S(=O)(=O)Nc2ccc3c(c2)[C@@H]2C[C@@H](CC(=O)NC4CCCCC4)O[C@H](CO)[C@@H]2O3)c1	-5.43%
C[C@@H]1CN([C@H](C)CO)C(=O)c2c(c3ccccc3n2C)-c2ccccc2CO[C@H]1CN(C)C(=O)[C@@H](Cc1ccccc1)N(C)C	-56.3%
C[C@H](CO)N1C[C@H](C)[C@H](CN(C)C(=O)c2ccncc2)OCc2ccccc2-c2c(n(C)c3ccccc23)C1=O	59.8% (active)
O=C(C[C@H]1CC[C@H](NS(=O)(=O)c2ccccc2)[C@H](CO)O1)NCc1ccncn1	2.23%
C[C@H](CO)N1C[C@H](C)[C@@H](CN(C)C(=O)Nc2cccc3ccccc23)OCCCC[C@H](C)Oc2ccc(N(C)C)cc2C1=O	67.4% (active)
CC1CCCN(c2cccc3c2S(=O)(=O)N(Cc2ccc(F)cc2)[C@@H](C)[C@H](c2ccccc2)O3)C1 (stereo partly specified)	-2.41% [at 12.3 µM]
NC(=S)NN=Cc1ccc(OC(=O)COc2cc(Cl)c(Cl)cc2Cl)cn1	74.3% [at 12.3 µM] (active)
O=C(N/N=C\c1cc2c(cc1Cl)OCO2)c1ccc(Br)s1	-61.6% [at 12.3 µM]
Cc1ccc(S(=O)(=O)Nc2ccc3c(c2)C(=O)N([C@@H](C)CO)C[C@@H](C)[C@@H](CN(C)Cc2ccc(C(F)(F)F)cc2)OCCCC[C@@H](C)O3)cc1	79.2% (active)
COc1ccccc1S(=O)(=O)Nc1ccc2c(c1)C(=O)N(C)C[C@@H](OC)[C@@H](C)CN[C@@H](C)CO2	61.2% (active)
CCOC(=O)C1C(C)C(C(C)(C)C)N(S(=O)(=O)c2ccc(C)cc2)C1c1ccccc1 (stereo unspecified)	77.2% [at 12.3 µM] (active)
C[C@H]1CN([C@@H](C)CO)C(=O)CCCn2nncc2CO[C@H]1CN(C)Cc1ccccc1	-11.7%
CCCNC(=O)N1CCC2(CC1)CN(C(=O)CN1CCOCC1)[C@H](CO)c1[nH]c3cc(OC)ccc3c12	-5.75%
COc1ccc(NC(=O)Nc2ccc3c(c2)C(=O)N([C@@H](C)CO)C[C@@H](C)[C@@H](CN(C)Cc2ccncc2)OCCCC[C@@H](C)O3)cc1	-12.5%
C[C@@H]1CN([C@H](C)CO)C(=O)c2cc(C#CC3(O)CCCC3)cnc2O[C@H]1CN(C)C(=O)C1CCC1	1.03%

Structure (SMILES)	inhibition
C[C@@H]1CN([C@@H](C)CO)C(=O)c2cccc(NC(=O)c3ccc(-c4nccs4)cc3)c2O[C@H]1CN(C)Cc1ccc(Cl)c(Cl)c1	38.1%
CCCN(C)C[C@H]1Oc2ncc(-c3ccccc3OC)cc2C(=O)N([C@H](C)CO)C[C@@H]1C	16.3%
Cn1c2ccccc2c2c(C(=O)N3CCN(c4ccc(F)cc4)CC3)cn(C3CCCC3)c(=O)c21	67.5% [at 12.3 µM] (active)
COc1cccc(S(=O)(=O)N(C)C[C@@H]2Oc3ncc(-c4cccc(C(=O)N(C)C)c4)cc3C(=O)N([C@H](C)CO)C[C@H]2C)c1	3.38%
CCCN(C)C[C@H]1OCCCC[C@@H](C)Oc2ccc(NC(=O)Nc3ccc(F)cc3)cc2C(=O)N([C@@H](C)CO)C[C@H]1C	-12.4%
COc1ccc(NC(=O)N(C)C[C@@H]2Oc3ccc(NC(=O)CCN4CCOCC4)cc3C(=O)N([C@@H](C)CO)C[C@H]2C)cc1	-19.9%
C[C@H]1CCCCO[C@@H](CN(C)Cc2ccc(C(=O)O)cc2)[C@@H](C)CN([C@@H](C)CO)C(=O)c2cc(NS(C)(=O)=O)ccc2O1	18.6%
C[C@@H]1CN([C@@H](C)CO)C(=O)c2cc(NS(=O)(=O)c3ccccc3)ccc2O[C@@H](C)CCCCO[C@H]1CN(C)S(=O)(=O)c1cccs1	-25.8%
Cc1ccc(S(=O)(=O)Nc2cccc3c2O[C@@H](CN(C)C(=O)Nc2ccccc2)[C@H](C)CN([C@@H](C)CO)C3=O)cc1	8.55%
COC(=O)[C@]1(Cc2ccccc2)N[C@H](CN(C)S(=O)(=O)c2ccc(F)cc2)[C@@H]2C(=O)N(Cc3ccccc3)C(=O)[C@@H]21	31.6% [at 12.3 µM]
CSCCC(C(=O)NC(C)(C)C)n1c(-c2ccccc2)nc2ccccc21 (stereo unspecified)	56.4% [at 12.3 µM] (active)
C[C@@H]1CN([C@@H](C)CO)C(=O)c2cc(NS(=O)(=O)c3cn(C)cn3)ccc2O[C@@H](C)CCCCO[C@H]1CN(C)S(=O)(=O)c1cn(C)cn1	2.07%
Cc1noc(C)c1NC(=O)N(C)C[C@H]1Oc2ccc(NC(=O)Cn3cnnn3)cc2CC(=O)N([C@H](C)CO)C[C@@H]1C	-12.7%
CC(C)NC(=O)Nc1ccc2c(c1)C(=O)N([C@@H](C)CO)C[C@H](C)[C@H](CN(C)S(=O)(=O)c1cccs1)O2	-7.33%
O=C(C[C@H]1CC[C@H]2[C@@H](COC[C@H](O)CN2CCC(F)(F)F)O1)N1CCC(Cc2ccccc2)CC1	32.1%
C[C@H](CO)N1C[C@H](C)[C@H](CN(C)C(=O)Nc2ccc(C(F)(F)F)cc2)OCCCC[C@H](C)Oc2ccc(NC(=O)C3CCCCC3)cc2C1=O	9.61%
NC(c1ccccc1)c1csc(NC(=O)Nc2cccc(C(F)(F)F)c2)n1 (stereo unspecified)	39.2% [at 12.3 µM]
COc1ccc2c3c([nH]c2c1)[C@H](CO)N(C(=O)Nc1cccc(F)c1)CC31CCN(S(=O)(=O)c2ccccc2)CC1	92.2% (active)
CO[C@@H]1CN(C)C(=O)c2cc(NC(=O)c3ccc(F)cc3)ccc2OC[C@H](C)N(C(=O)CN(C)C)C[C@H]1C	6.25%
CC1(C(=O)NCc2ccc3c(c2)OCO3)CCN1C(=O)Cc1cccc2ccccc12 (stereo unspecified)	-2.06% [at 12.3 µM]
